The source of these data is PubChem BioAssay (NCATS).

Records with an inconclusive call do not appear. Calls of active or inactive are those of the source. Calls come from the whole dose curve.
Potency is the fitted concentration of half-maximal effect.

This assay can be described thus: A High-Content qHTS Against Drug Library for the Identification of Small Molecules that Inhibit DYT1 Early Onset Primary Dystonia-Associated Cell Pathology (AID 1645839). Particulars: HEK293 Flp-In EGFP-delE TorsinA, punctate imaging, 48 h; series mostly up to 46.1 µM; % pathology change, negative = correction: at the top concentration. An excerpt:
Nicole Calakos M.D., Ph.D.
Duke University School of Medicine, Durham, NC
In DYT1 dystonia due to delGAG in the TOR1A gene, there is a robust and widely replicated finding of TorsinA protein mislocalization caused when the mutant protein is in excess of the wildtype protein (1-7). Stable HEK293 cell lines were created that replicate this phenomenon. Inducible expression of an EGFP-hu delE TorsinA encoding cDNA causes pronounced punctate cellular distribution. […] This phenotypic difference in EGFP-huTorsinA fusion protein distribution serves as an indicator of cell pathology. […] RNAi screen results with the assay were validated in DYT1 patient cell phenotypes, intersected with a known dystonia gene, and led to discovery of new human genetic dystonia associations.
The bioassay described herein is a high-content image screen with two readouts. The "%pathology" readout is the primary qHTS data channel, while the "cellcount" is the counterscreen qHTS channel. Desired active compounds are those that show inhibition in %pathology channel but no activity or minimal toxicity in cellcount readout.
1. Kustedjo, K., Bracey, M.H., and Cravatt, B.F. (2000). […] J. Biol. Chem. 275, 27933 - 27939.
2. Bragg, D.C., Kaufman, C.A., Kock, N., and Breakefield, X.O. (2004). Inhibition of N-linked glycosylation prevents inclusion formation by the dystonia-related mutant form of torsinA. Mol. Cell. Neurosci. 27, 417 - 426.
3. Gonzalez-Alegre, P., and Paulson, H.L. (2004). Aberrant Cellular Behavior of Mutant TorsinA Implicates Nuclear Envelope Dysfunction in DYT1 Dystonia. J. Neurosci. 24, 2593 - 2601.
4. Goodchild, R.E., and Dauer, W.T. (2004). Mislocalization to the nuclear envelope: an effect of the dystonia-causing torsinA mutation. Proc. Natl. Acad. Sci. U. S. A. 101, 847 - 852.
5. Kock, N., Allchorne, A.J., Sena-Esteves, M., Woolf, C.J., and Breakefield, X.O. (2006). RNAi blocks DYT1 mutant torsinA inclusions in neurons. Neurosci. Lett. 395, 201 - 205.
6. Hewett, J.W., Nery, F.C., Niland, B., Ge, P., Tan, P., Hadwiger, P., Tannous, B.A., Sah, D.W.Y., and Breakefield, X.O. (2008). siRNA knock-down of mutant torsinA restores processing through secretory pathway in DYT1 dystonia cells. Hum. Mol. Genet. 17, 1436 - 1445.
7. Calakos, N., Patel, V.D., Gottron, M., Wang, G., Tran-Viet, K.N., Brewington, D., Beyer, J.L., Steffens, D.C., Krishnan, R.R., and Zuchner, S. (2010). Functional evidence implicating a novel TOR1A mutation in idiopathic, late-onset focal dystonia. J. Med. Genet. 47, 646 - 650.
8. Rittiner* JE, Caffall* ZF, Hernandez-Martinez R, Sanderson SM, Pearson JL, Tsukayama KK, Liu AY, Xiao C, Tracy S, Shipman MK, Hickey P, Johnson J, Scott B, Stacy M, Saunders-Pullman R, Bressman S, Simonyan K, Sharma N, Ozelius LJ, Cirulli ET, Calakos N. Functional Genomic Analyses of Mendelian and Sporadic Disease Identify Impaired eIF2alpha Signaling as a Generalizable Mechanism for Dystonia. Neuron. 2016 Dec 21;92(6):1238-1251. doi: 10.1016/j.neuron.2016.11.012. Epub 2016 Dec 8. PMID: 27939583; PMCID: PMC5320521.
High-content, High-throughput Drug Screening Assay
The TorsinA mislocalization assay was modified from the previously published assay to accommodate compound testing in 1536 well format.1 Briefly, Flp-In T-REx 293 cells from Invitrogen in which a single copy of a cDNA is recombined into a specific genomic locus was used to create tetracycline-inducible expression of cDNA encoding either EGFP-hTOR1A (WT) or EGFP-delE hTOR1A (DYT1). WT and DYT1 cells were diluted to a concentration of 2 x 10^5 cells/mL in reduced serum media (DMEM High Glucose containing 1% tetracycline-tested FBS, 2 mM L-Glutamine, and 1% Penicillin/Streptomycin). 4 µl of WT cells and 4 µl of DTY1 cells were added to column 1 and columns 2-48, respectively, of a poly-D-lysine-coated, low base, black, clear bottom 1536 well plate (Corning, Corning, NY) using the BioRAPTR FRD Microfluidic Workstation (Beckman Coulter, Indianapolis, IN). The final cell number was 800 cells/well. […]
Background: qHTS replaces the single test concentration by a dilution series.
Regarding `CN=C(NC#N)Nc1ccc(C2=NNC(=O)CC2C)cc1` (stereo not given), the “% pathology change, negative = correction” value (“% pathology change” below) is -0.394% (inactive). Still for that read-out and setting: the figure for `C[C@H]1C[C@H]2[C@@H]3CCC4=CC(=O)C=C[C@]4(C)[C@@]3(Cl)[C@@H](O)C[C@]2(C)[C@@]1(O)C(=O)CO` is -12.3% (inactive); for `CCC(=O)c1c(O)cc(O)cc1O` it is -7.1% (inactive); for `C=CCc1ccc(O)c(OC)c1` it is -27.7% (inactive). On the same count and under the same terms, the figure for `C[C@]12CCC(=O)C=C1[C@@H]1C[C@@H]1[C@H]1[C@@H]3[C@@H]4C[C@@H]4[C@@]4(CCC(=O)O4)[C@@]3(C)CC[C@@H]12` is -0.867% (inactive); for `CN(C)CCOc1ccccc1Cc1ccccc1` it is -20.5% (inactive); for `C[C@H](CCC(=O)O)[C@H]1CC[C@H]2[C@@H]3C(=O)C[C@@H]4CC(=O)CC[C@]4(C)[C@H]3CC(=O)[C@]12C` it is 5.71% (inactive).

For `COc1ccc(C2C(=O)c3ccccc3C2=O)cc1`, the “% pathology change” value is -0.353% (inactive). For the compound `CCCC(=O)O[C@]1(C(=O)CO)CC[C@H]2[C@@H]3CCC4=CC(=O)CC[C@]4(C)[C@H]3[C@@H](O)C[C@@]21C`, the “% pathology change” value was 13.3% (inactive). The same measure, in the same setting: the figure for `CN(C)C(=S)SC(=S)N(C)C` is -21% (inactive); for `Oc1ccc(Cl)c2cccnc12` it is -18.7% (inactive); for `Oc1cc(O)c2c(c1)O[C@H](c1ccc(O)c(O)c1)[C@H](O)C2` it is -20.5% (inactive).

Consider `Cc1ccnc(NS(=O)(=O)c2ccc(N)cc2)n1`, for which the “% pathology change” value is -2.44% (inactive). As to `Cc1onc(-c2c(Cl)cccc2Cl)c1C(=O)N[C@@H]1C(=O)N2[C@@H]1SC(C)(C)[C@@H]2C(=O)O`, the “% pathology change” value was 17.4% (inactive).

For the compound `CC(C)(CO)[C@@H](O)C(=O)NCCCO`, the “% pathology change” value was -4.84% (inactive). Still for that read-out and setting: the value for `C[C@]12CC[C@H]3[C@@H](CCC4=CC(=O)CC[C@@]43C)[C@@H]1CC[C@@H]2C(=O)CO` was 12.1% (inactive); that for `O=C(O)CNC(=O)c1ccccc1` was 23.8% (inactive).

For `O=c1[nH]c(=O)n([C@H]2CCCO2)cc1F`, the “% pathology change” value was 6.05% (inactive).

For the compound `Nc1ccn([C@@H]2O[C@H](CO)[C@@H](O)C2(F)F)c(=O)n1`, the “% pathology change” value was -55.6% (inactive). As to `CCOC(=O)[C@H](CCc1ccccc1)N[C@@H](C)C(=O)N1Cc2ccccc2C[C@H]1C(=O)O`, the “% pathology change” value was -2.2% (inactive). `CC(C)(Oc1ccc(Cl)cc1)C(=O)O`: the “% pathology change” value was 14.9% (inactive). On the same count and under the same terms, the value for `c1ccc(CNCCNCc2ccccc2)cc1` was -18.5% (inactive); that for `NCCC(O)(P(=O)(O)O)P(=O)(O)O` was 3.63% (inactive); that for `COc1c(C)c2c(c(O)c1C/C=C(\C)CCC(=O)O)C(=O)OC2` was 1.31% (inactive). Still for that read-out and setting: the value for `COc1cc(OC)cc(OC)c1` was 3.65% (inactive). With `COc1cc2c(cc1OC)C(=O)C(CC1CCN(Cc3ccccc3)CC1)C2` (stereo not given), the Potency is 12.6 µM (active). For the compound `CC(=O)Oc1ccc(C(c2ccc(OC(C)=O)cc2)c2ccccn2)cc1`, the “% pathology change” value is 1.92% (inactive). The same measure, in the same setting: the value for `OCc1ccccc1O` was 2.62% (inactive). The same measure, in the same setting: the figure for `NC(CO)(CO)CO` is 3.07% (inactive); for `O=S1(=O)c2cccc3cccc(c23)N1CCCN1CCN(c2ccc(F)cc2)CC1` it is -25.7% (inactive). On the same count and under the same terms, the figure for `CCCC(=O)Nc1ccc(OCC(O)CNC(C)C)c(C(C)=O)c1` (stereo not given) is 1.55% (inactive); for `CC(C)NC[C@@H](O)COc1cccc2ccccc12` it is -24.3% (inactive).

In the case of `Cc1c(C(C)C)c(=O)n(-c2ccccc2)n1C`, the “% pathology change” value is 2.27% (inactive). Same read-out and setting: the figure for `CCN1CCCC1=O` is 6.86% (inactive).

With `CC(=O)OCC(=O)[C@@]1(OC(C)=O)[C@@H](C)C[C@H]2[C@@H]3C[C@H](F)C4=CC(=O)C=C[C@]4(C)[C@@]3(F)[C@@H](O)C[C@@]21C`, the “% pathology change” value was 5.59% (inactive). Still for that read-out and setting: the figure for `NC(=O)C(=O)N/N=C/c1ccc([N+](=O)[O-])o1` is 10.9% (inactive); for `CC(=O)OCC(=O)NCCCOc1cccc(CN2CCCCC2)c1` it is 18.3% (inactive). On the same count and under the same terms, the value for `O=C(N/N=C/c1ccccc1O)c1ccncc1` was -49.9% (inactive); that for `CC(=O)OCC(=O)[C@@]12N=C(C)O[C@@H]1C[C@H]1[C@@H]3CCC4=CC(=O)C=C[C@]4(C)[C@H]3[C@@H](O)C[C@@]12C` was 8.66% (inactive). For the compound `COc1cc(C=C2CCC/C(=C\c3ccc(O)c(OC)c3)C2=O)ccc1O`, the Potency is 7.08 µM (active).
